From PubChem
HP1b chromo inh – HTS for Inhibitors of HP1-beta Chromodomain Interactions with Methylated Histone Tails. 0.56% of 390,000 active. Potency, µM (series often up to 114 µM), for the others: top-dose activity change, negative = inhibition, usual class: inhibitors. AlphaScreen HP1-beta / biotin-H3K9me3 peptide binding; note: potency is the fitted concentration of half-maximal effect; nearly all actives have a fitted effect of over 70% in size
Target sequence (P83916 whole entry, looked up): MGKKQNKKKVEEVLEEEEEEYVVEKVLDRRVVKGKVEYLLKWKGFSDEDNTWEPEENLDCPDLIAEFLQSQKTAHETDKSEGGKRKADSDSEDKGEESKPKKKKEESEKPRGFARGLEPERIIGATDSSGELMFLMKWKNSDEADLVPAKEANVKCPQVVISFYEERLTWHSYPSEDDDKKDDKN
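HP1-beta protein (50 nM final) preincubated 30 min at room temperature with biotinylated H3(1-18)K9me3 peptide (50 nM) in PBS pH 7.4, 0.01% Tween-20, then compound added for 30 min. AlphaScreen streptavidin donor/nickel chelate acceptor beads (10 ug/mL final), 30 min dark, luminescence read.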
PI5P4Ka inh – qHTS for Inhibitors of phosphatidylinositol 5-phosphate 4-kinase (PI5P4K) | Phosphatidylinositol 5-phosphate 4-kinase type-2 alpha (Homo sapiens), P48426 | PI5P4Kalpha enzyme, ADP-Glo luminescence, 60 min; active compounds read low | max response, % | 1.2% of 330,000 active | AID 652105, 2013; active = max response of -50% or lower; inconclusive = between -30% and -50%; inactive = -30% or higher; note: value at the top dose of about 77 µM; % is set by controls: 0 for no effect and ±100 for the full control effect
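Luminescence from ADP-Glo served as readout of PI5P4Kalpha activity in a qHTS format. Reaction: enzyme, substrate, compound, ATP at 5 microM final, 60 min at RT.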
BAZ2B inh – qHTS Assay for Inhibitors of BAZ2B; AlphaScreen BAZ2B-H3K14Ac peptide displacement; 4.4% of 360,000 active; Potency, µM (top dose mostly 114 µM), inactives show at the highest dose activity change, negative = inhibition, most hits filed as inhibitors; Bromodomain adjacent to zinc finger domain protein 2B (Homo sapiens), Q9UIF8; note: potency is the fitted concentration of half-maximal effect; % is set by controls: 0 for no effect and ±100 for the full control effect; nearly all actives have a fitted effect of over 60% in size
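Complex of BAZ2B and biotin-H3K14Ac (50 nM apiece) forms over 30 min at RT, then faces library compounds up to 110 uM for another 30 min; AlphaScreen beads added, 20 min dark incubation, luminescence read.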
JMJD2E inh – qHTS Assay for Inhibitors of Human Jumonji Domain Containing 2E (JMJD2E); Lysine-specific demethylase 4E (Homo sapiens), B2RXH2; JMJD2E catalytic domain, FDH-coupled NADH fluorescence (FDH is formaldehyde dehydrogenase); Potency, µM (series often up to 57.1 µM), for the others: at the top dose activity change, negative = inhibition, most hits filed as inhibitors; 1.6% of 230,000 active; active = well fitted inhibition curve with a large enough effect, not every such curve was filed as active; inconclusive = small, poorly fitted or top-dose-only effect, or another doubt; inactive = no such curve, though single readings can be large or run the other way;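 note: potency is the fitted concentration of half-maximal effect; 0% = wells with enzyme and -100% = buffer wells without enzyme; nearly all actives have a fitted effect of over 50% in size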
Target sequence (B2RXH2 1-337 limits assumed): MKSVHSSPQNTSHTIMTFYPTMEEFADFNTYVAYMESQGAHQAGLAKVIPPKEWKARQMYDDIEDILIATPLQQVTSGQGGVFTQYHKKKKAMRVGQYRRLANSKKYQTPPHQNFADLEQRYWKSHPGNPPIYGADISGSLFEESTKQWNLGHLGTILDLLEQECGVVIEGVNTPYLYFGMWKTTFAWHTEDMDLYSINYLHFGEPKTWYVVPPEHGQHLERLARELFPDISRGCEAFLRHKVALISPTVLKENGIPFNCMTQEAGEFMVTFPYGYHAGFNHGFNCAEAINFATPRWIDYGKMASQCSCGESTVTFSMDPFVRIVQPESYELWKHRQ
JMJD2A Tudor – qHTS Assay for Inhibitors of JMJD2A-Tudor Domain | AID 504339, 2011 | Lysine-specific demethylase 4A (Homo sapiens), O75164 | 4.4% of 390,000 active | AlphaScreen JMJD2A-Tudor / H3K4me3 peptide binding | Potency, µM (top dose mostly 114 µM), for the others: at the highest dose activity change, negative = inhibition, usual class: inhibitors; note: potency is the fitted concentration of half-maximal effect; % is set by controls: 0 for no effect and ±100 for the full control effect; nearly all actives have a fitted effect of over 50% in size
L3MBTL1 inh – qHTS Assay for the Inhibitors of L3MBTL1; AID 485360, 2010; AlphaScreen L3MBTL1–H3K9me1 peptide binding; 0.66% of 230,000 active; Lethal(3)malignant brain tumor-like protein 1 (Homo sapiens), Q9Y468; Potency, µM (highest dose often 57.1 µM), inactives show at the highest dose activity, negative = inhibition, usual class: inhibitors; note: potency is the fitted concentration of half-maximal effect; % is set by controls: 0 for no effect and ±100 for the full control effect; nearly all actives have a fitted effect of over 60% in size
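L3MBTL1 (50 nM) pre-complexed 30 min with biotinylated H3(1-15)K9me1 peptide (75 nM), then compounds added for 30 min at room temperature; AlphaScreen streptavidin donor/nickel chelate acceptor beads (10 ug/mL final) read after 30 min dark incubation.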
Starred values were filed as active, the others as inactive; ? = inconclusive; . = no result given; [ ] = another dose, or the depositor's remark. The list is not random: actives were taken first. Their share in the collection is about 5.7%. Unless noted, calls come from the whole dose curve; as a rule, active = well fitted inhibition curve with a large enough effect; inconclusive = small, poorly fitted or top-dose-only effect; inactive = no such curve, though single readings can be large or run the other way.

SMILES	HP1b chromo inh	PI5P4Ka inh	BAZ2B inh	JMJD2E inh	JMJD2A Tudor	L3MBTL1 inh
C#CCOCCOCCOCCNc1nc(N2CCOCC2)nc(N2CCN(C(=O)[C@H](Cc3ccc(O)cc3)n3cc([C@@H](N)CC(C)C)nn3)CC2)n1	22%	-4	-24%	-2%	-15%	1%
Cc1ccc(Nc2c(-c3cc(Br)ccc3F)nc3cc(C)ccn23)cc1	?	.	?	.	-23%	.
COc1ccc(OC)c(S(=O)(=O)Nc2ccc(O)c3ccccc23)c1	71µM*	-21	45µM*	?	?	-24%
O=C(Nc1cccc(C(=O)N2CCCCC2)c1)c1nsc2ccccc12	13%[57 µM]	.	3%	.	-25%	.
O=C1C(Cl)=C(NC(=O)c2ccccc2)C(=O)C(Cl)=C1NC(=O)c1ccccc1	3.5µM*	-84*	?	.	0.71µM*	.
O=c1ccsc2ccccc12	14%	1	.	.	-1%	.
O=C(O)CC/C(=C\c1ccc(Cl)c([N+](=O)[O-])c1)c1nc2ccccc2s1	19%	4	-39%	0%	-25%	-3%
Cc1ccc(S(=O)(=O)Oc2ccc3c(c2)O/C(=C\c2cccnc2)C3=O)cc1	14%	.	2%	1%	?	.
Cc1ccccc1CN1C(=O)c2ccccc2Sc2ccc(C(=O)NCc3ccccc3)cc21	23%	.	-8%	.	-17%	.
O=C(O)Cc1ccc2ccc3ccccc3c2c1	72%	0	.	.	-9%	.
O=C(Cn1cncn1)N/N=C/c1ccccc1O	45%	-6	79µM*	?	56µM*	.
COc1cccc(/C=N/Nc2nn3cnnc3c3ccccc23)c1O	43%	2	0%	18µM*	-8%	-3%
C#CCOCCOCCOCCNc1nc(N2CCN(C(=O)[C@H](CCCCN)n3cc(CN)nn3)CC2)nc(N2CCN(C(=O)[C@H](CCCCN)n3cc([C@@H](N)CC(N)=O)nn3)CC2)n1	13%	-11	.	.	35µM*	.
Cc1ccccc1/C=N/Nc1nc2ccccc2[nH]1	12%	4	-29%	-18%	-17%	.
C/C(N)=C(/C#N)C(=O)COC(=O)CNC(=O)c1ccc(Cl)cc1Cl	44%	2	-8%	-2%	-4%	6%
O=c1cc(O)c2c(=O)n(-c3ccccc3)c3c(c2o1)CCCCCC3	5%	-28	50µM*	?	?	-1%
O=c1cc(NCc2ccccc2)[nH]c(=O)[nH]1	19%	-5	.	.	12%	.
CN(C)c1ccc(C=c2c3ccccc3n3c2cc(-c2ccccc2)[n+]3C)cc1	50µM*	-51*	.	.	32µM*	.
CCOc1cc(/C=N/n2cnnc2)ccc1OCC(=O)Nc1ccccc1OC	26%	2	2%	-1%	-14%	.
Cc1ccc(CNCc2ccc3c(c2)OCO3)cc1	?	13	?	.	1.4µM*	6%
Cc1ccc(Nc2nnc(SCC(=O)c3ccc(O)cc3O)s2)cc1	-9%	-56*	-13%	.	-33%	.
O=C1CN(C(=O)c2ccc(S(=O)(=O)N3CCCC3)cc2)C(c2ccc(F)cc2)c2cc(F)ccc2N1 (centres undefined)	14%	.	-5%	.	-16%	.
Cc1ccc2c(c1)c1c3n2CCN(C(=O)c2cccc(C(F)(F)F)c2)C3CCC1 (centres undefined)	-24%	.	28µM*	.	?	.
